Mtb UGM inh: M. tuberculosis UGM enzyme inhibitors, primary screen, biochemical, fluorescence polarization, single point. UDP-galactopyranose mutase (Mycobacterium tuberculosis (strain ATCC 25618 / H37Rv)), …. purified UGM, fluorescence polarization probe displacement. inhibition, % at 10 µM. actives 0.06% (n = 320,000); in the data active = inhibition above about 10%, passing the limit was not always enough
Target sequence (P9WIQ1 whole entry, looked up): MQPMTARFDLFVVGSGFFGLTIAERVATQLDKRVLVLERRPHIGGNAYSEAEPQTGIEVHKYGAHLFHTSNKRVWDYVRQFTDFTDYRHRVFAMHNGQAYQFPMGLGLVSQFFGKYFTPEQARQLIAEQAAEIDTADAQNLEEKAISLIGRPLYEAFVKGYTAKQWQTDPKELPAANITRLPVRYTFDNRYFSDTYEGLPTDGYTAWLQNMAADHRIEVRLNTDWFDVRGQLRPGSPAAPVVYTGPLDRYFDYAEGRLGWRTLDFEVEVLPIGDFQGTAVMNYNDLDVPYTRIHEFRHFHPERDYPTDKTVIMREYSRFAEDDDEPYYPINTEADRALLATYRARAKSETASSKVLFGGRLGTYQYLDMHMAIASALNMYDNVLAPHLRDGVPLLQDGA
Mtb betalactam: beta-lactam sensitization of Mtb H37Rv, H37Rv; inhibition, % at 25 µM; actives 0.27% (n = 330,000); M. tuberculosis H37Rv growth with meropenem, percent inhibition;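 note: growth measured after seven days incubation then overnight dye step; 0% = bacteria only wells and 100% = bacteria with antibiotic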
GDH-TPI counter: GDH-TPI coupling enzyme inhibitors, primary screen, artefact control for M. tuberculosis FBA inhibitor project, biochemical, absorbance, full deck; GDH-TPI coupled enzyme counterscreen, NADH absorbance; inhibition, % at 4.8 µM; actives 1.2% (n = 360,000); in the data active = inhibition above about 30%;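 note: 0% = DMSO wells and 100% = wells lacking the enzyme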
Rv3671c protease: Rv3671c serine protease inhibitors, primary screen, biochemical, fluorescence polarization, M. tuberculosis H37Rv; actives 0.048% (n = 320,000); inhibition, % at 5.96 µM; in the data active = inhibition above about 38%;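 note: extracellular domain of Rv3671c used as enzyme; 0% = enzyme with DMSO and 100% = no enzyme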
RecA splice inh: Mtb RecA intein splicing inhibitors, primary screen, biochemical, fluorescence, HTS; actives 0.75% (n = 290,000); inhibition, % (no concentration beside the values); cell-free RecA intein splicing; Protein RecA (Mycobacterium tuberculosis (strain ATCC 25618 / H37Rv)), P9WHJ3; in the data active = inhibition above about 30%;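 note: 0% = vehicle wells and 100% = reference inhibitor control wells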
FBA Mtb inh: Mtb FBA enzyme inhibitors, primary screen, biochemical, fluorescence, strain H37Rv; Fructose-bisphosphate aldolase (Mycobacterium tuberculosis (strain ATCC 25618 / H37Rv)), …; purified M. tuberculosis FBA, fluorescence read-out; actives 2.3% (n = 360,000); inhibition, % at 1 µM; in the data active = inhibition above about 27%;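 note: 0% = vehicle and 100% = reference inhibitor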
GFP chromo cs: counter-screen: blocks GFP chromophore formation, dose response, counter-screen, biochemical, fluorescence, homogeneous; shares compounds with RecA splice inh; cell-free GFP chromophore formation; EC50, µM; actives 83% (n = 2,100); AID 434968, 2010
Active calls of the source: *. The list is not random: actives were taken first. Their share in the collection is about 4%. Unless noted, the rule behind the calls is not given here.

How did COC(=O)c1ccccc1-c1ccc(C(c2c(C)[nH][nH]c2=O)c2c(C)[nH][nH]c2=O)o1 do in these assays?
Mtb UGM inh: 4.3; Mtb betalactam: -3.0; GDH-TPI counter: 5.7; Rv3671c protease: -203.8; RecA splice inh: 95.5*; FBA Mtb inh: -0.5; GFP chromo cs: 0.449*

How did C#CCOc1ccc(Br)cc1C(c1c(C)[nH][nH]c1=O)c1c(C)[nH][nH]c1=O do in these assays?
Mtb UGM inh: 3.5; Mtb betalactam: 0.4; GDH-TPI counter: -2.9; Rv3671c protease: -7.1; RecA splice inh: 94.0*; FBA Mtb inh: -0.4; GFP chromo cs: 2.21*

Results for CCS(=O)(=O)c1ncc(Cl)c(C(=O)Nc2ccc(C)cc2)n1 ?
Mtb UGM inh: -0.5; Mtb betalactam: 99.6; GDH-TPI counter: 17.4; Rv3671c protease: -1.4; RecA splice inh: 64.5*; FBA Mtb inh: -0.4; GFP chromo cs: 22.7*

What do the screens show for `O=C(COC(=O)/C=C/c1ccc(OC(F)F)cc1)NC1CCCCCCC1`?
Mtb UGM inh: 3.8; Mtb betalactam: -0.3; GDH-TPI counter: 10.0; Rv3671c protease: -10.6; RecA splice inh: -0.1; FBA Mtb inh: -2.5

How did CCOc1cc(/C=N/Nc2nc(=O)[nH]nc2C)ccc1O do in these assays?
Mtb UGM inh: 2.8; Mtb betalactam: -1.0; GDH-TPI counter: 21.5; Rv3671c protease: 0.3; RecA splice inh: -6.0; FBA Mtb inh: -6.0

How did Nc1cc(N)c(OCC(F)(F)F)cc1OCC(F)(F)F do in these assays?
Mtb UGM inh: -2.5; Mtb betalactam: -17.6; GDH-TPI counter: 24.8; Rv3671c protease: -55.9; RecA splice inh: 91.6*; FBA Mtb inh: -0.1; GFP chromo cs: 7.62*

Results for CSc1nc(-c2ccccc2)nn1C(=O)c1ccc(Cl)cc1 ?
Mtb UGM inh: 0.2; Mtb betalactam: 32.6; GDH-TPI counter: 3.8; Rv3671c protease: -2.9; RecA splice inh: 57.3*; FBA Mtb inh: 3.7; GFP chromo cs: >38

Results for COc1cccc(C(=O)Nc2nc(SCc3ccc(Cl)cc3)n[nH]2)c1 ?
Mtb UGM inh: -2.6; Mtb betalactam: -5.1; GDH-TPI counter: 0.7; Rv3671c protease: 11.2; RecA splice inh: 39.2*; FBA Mtb inh: 1.6; GFP chromo cs: >38

What do the screens show for `O=C(O)c1ccccc1Nc1cc(Cl)c2nonc2c1[N+](=O)[O-]`?
Mtb UGM inh: -2.5; Mtb betalactam: 23.9; GDH-TPI counter: 13.4; Rv3671c protease: 2.3; RecA splice inh: 89.6*; FBA Mtb inh: -17.6; GFP chromo cs: 2.64*

What do the screens show for `COc1ccc(-c2cc(=O)c3cc(C)ccc3[nH]2)cc1`?
Mtb UGM inh: 0.3; Mtb betalactam: 8.8; GDH-TPI counter: 9.5; Rv3671c protease: -0.6; RecA splice inh: 0.9; FBA Mtb inh: 15.4

What do the screens show for `Fc1ccccc1-c1cc2ncccc2cn1`?
Mtb UGM inh: 1.4; Mtb betalactam: 2.1; GDH-TPI counter: 14.3; Rv3671c protease: -7.8; FBA Mtb inh: 2.0

Results for COc1ccc(CNC(=O)c2nc(S(=O)(=O)Cc3ccccc3)ncc2Cl)cc1 ?
Mtb UGM inh: 0.5; Mtb betalactam: 4.5; GDH-TPI counter: -1.7; Rv3671c protease: 1.3; RecA splice inh: 81.9*; FBA Mtb inh: 4.6; GFP chromo cs: 14.8*

Results for Cc1oc2c(c1C(=O)N1CCC(C)CC1)C(=O)c1ccccc1C2=O ?
Mtb UGM inh: 0.1; Mtb betalactam: 3.4; Rv3671c protease: -25.6; RecA splice inh: 78.7*; GFP chromo cs: 8.49*

What do the screens show for `COc1cc(N)c(Cl)cc1C(=O)OCC(=O)N1CCCC1`?
Mtb UGM inh: -1.9; Mtb betalactam: -7.2; GDH-TPI counter: -3.1; Rv3671c protease: 7.0; RecA splice inh: -1.0; FBA Mtb inh: -0.1

What do the screens show for `OC(CNCCC1C=Nc2ccccc21)Cn1c2ccc(Cl)cc2c2cc(Cl)ccc21` (stereo unspecified)?
Mtb UGM inh: -1.1; Mtb betalactam: 100.1; GDH-TPI counter: 3.7; Rv3671c protease: 12.3; RecA splice inh: 47.7*; FBA Mtb inh: -0.8; GFP chromo cs: 36.6*

What do the screens show for `COC(=O)c1sc(-c2ccc(Cl)cc2)cc1NC(=O)/C=C/C(=O)O`?
Mtb UGM inh: 0.2; Mtb betalactam: 85.0; GDH-TPI counter: 20.7; Rv3671c protease: -0.6; RecA splice inh: 70.4*; FBA Mtb inh: -0.3; GFP chromo cs: 27.5*

What do the screens show for `COc1ccc(C(=O)Nc2ccc(O)c3ccccc23)cc1OC`?
Mtb UGM inh: -1.0; Mtb betalactam: -7.2; GDH-TPI counter: 4.6; Rv3671c protease: -3.5; RecA splice inh: 98.4*; FBA Mtb inh: -0.3; GFP chromo cs: 15.2*

Results for CC[n+]1c(/C=C(\C)SC)sc2ccccc21 ?
Mtb UGM inh: -1.3; Mtb betalactam: 4.0; GDH-TPI counter: 13.2; Rv3671c protease: -6.8; RecA splice inh: 10.8; FBA Mtb inh: 1.6

Results for Nn1cnnc1N/N=C/c1ccc(Cl)c([N+](=O)[O-])c1 ?
Mtb UGM inh: 2.2; Mtb betalactam: -5.1; GDH-TPI counter: -3.1; Rv3671c protease: -143.9; RecA splice inh: 59.4*; FBA Mtb inh: -12.2; GFP chromo cs: 25.4*

What do the screens show for `CCOc1ccc(CN2CCNC(=O)C2CC(=O)NCCN2CCOC2=O)cc1` (stereo unspecified)?
Mtb UGM inh: 2.8; Mtb betalactam: -9.1; GDH-TPI counter: -4.6; Rv3671c protease: 2.0; RecA splice inh: 0.7; FBA Mtb inh: 3.4

Results for COc1cc(OC)c(C(=O)OC(C)C(=O)NCc2ccc3c(c2)OCO3)cc1OC (stereo unspecified) ?
Mtb UGM inh: -6.6; Mtb betalactam: -4.1; GDH-TPI counter: 0.0; Rv3671c protease: 5.0; FBA Mtb inh: -5.1

What do the screens show for `Cc1ccc(C)c(S(=O)(=O)/N=C2\C=C(NS(=O)(=O)c3ccccc3)C(=O)c3ccccc32)c1`?
Mtb UGM inh: 1.4; Mtb betalactam: 1.1; GDH-TPI counter: 14.9; Rv3671c protease: -46.5; RecA splice inh: 74.6*; FBA Mtb inh: -7.4; GFP chromo cs: 5.38*

Results for COc1cc(NCCCC(C)N)c2ncccc2c1 (stereo unspecified) ?
GDH-TPI counter: -0.6; RecA splice inh: 88.4*; FBA Mtb inh: 2.9; GFP chromo cs: 10.2*

Results for Cc1noc2ncnc(N3CCCC3)c12 ?
Mtb UGM inh: -0.1; Mtb betalactam: 7.2; GDH-TPI counter: 0.3; Rv3671c protease: -4.5; RecA splice inh: -0.4; FBA Mtb inh: -4.7

Compound activity deposited in PubChem by several laboratories.
